PubChem BioAssay (NCATS)
Records with an inconclusive call do not appear. Calls follow the shape of the dose curve; as a rule, active = well fitted curve in either direction with a large enough effect (not every such curve was filed as active); inconclusive = small, poorly fitted or top-dose-only effect, or another doubt; inactive = flat fitted curve, though single readings scatter.

experiment: AP1 Signaling Pathway (AID 357); settings: ME-180 (cervical carcinoma) AP-1-bla reporter, EGF-induced, beta-lactamase ratio, 5 h; at 17.2 µM (top of the series) unless noted;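 also: ME-180 reporter cells stimulated with EGF at its EC50 level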
Method in brief: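 First, ME-180 AP-1-bla cells were cultured overnight at 37 °C in low-serum Opti-MEM. Next, titrated compounds with EC50 EGF were incubated 5 hours. Finally, CCF4 was added for 2.5 hours and the 460/530 nm ratio recorded.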
% is scaled to controls: 0 for no effect and ±100 for the full control effect.

Activity change, negative = inhibition, inactive:
CCCOc1ccc(-c2nnc(N)s2)cc1 9.15%
CC(C)OC(=O)c1sc2nc3c(cc2c1N)C(=O)CCC3 -5.75%
Cc1cc(C)n(C(=O)CNC(=O)c2cccs2)n1 10.9%
CCCCCCOC(=O)CCn1[nH]c(=O)c2ccccc2c1=O 13%
Cc1ccc(-c2nnc(OCCN3CCOCC3)c3ccccc23)cc1 -9.96%
Oc1ccc2ccccc2c1/C=N/n1cnnc1 -5.14%
NC(=O)C1CCN(CCC(=O)Nc2ccc(Br)cc2)CC1 11.3%
COc1ccc(/C(O)=C2\C(=O)C(=O)N(CCN3CCOCC3)C2c2ccccc2OC)cc1 (stereo not given) -4.72%
CCCCNC(=O)N1CCOCCOCCN(C(=O)NCCCC)CCOCC1 -5.59%
CN(C)CC(O)COc1cccc(OCC(O)CN(C)C)c1 (stereo not given) 1.26%
CN(C)CCCn1c(NC(=O)C2CCCCC2)nc2ccccc21 1.38%
Cc1cc(NC(CC(C)C)C(=O)O)nc(Cc2ccccc2)n1 (stereo not given) 0.713%
CCCC(=O)Nn1cnc2c(c1=O)C1(CCCC1)Cc1ccccc1-2 -5.55%
O=C(O)C(Cc1c[nH]c2ccccc12)NS(=O)(=O)c1cccc2nsnc12 (stereo not given) 4.19%
O=C(c1cccc2ccccc12)N1CCC(N2CCN(c3ccccc3)CC2)CC1 -7.39%
CCOc1ccc(S(=O)(=O)N(C)C)cc1-c1nc2c(C(C)(C)C)nn(C)c2c(=O)[nH]1 5.08%
CCOC(=O)CC(=O)CSc1nc2c(cc1C#N)CCCCC2 2.56%
Cc1ccc(C(=O)C2C(c3cccs3)NC(=O)NC2(O)C(F)(F)F)cc1 (stereo not given) 1.39%
COCCNc1nc2c(c(=O)n(C)c(=O)n2C)n1Cc1cccc(C(F)(F)F)c1 13.5%
c1ccc(CN2CCN(c3nc(-c4ccccn4)nc4ccccc34)CC2)cc1 14.9%
CCOC(=O)C(C)c1nc2ccccc2[nH]c1=O (stereo not given) 3.01%
CC1(C)Cc2c(c(-c3ccccc3)[nH]c(=O)c2C#N)CS1 -0.182%
CCN(CC)CCNC(=O)c1c(C)oc2cc(Br)c(OC)cc12 29.7%
OCCCc1nc2ccccc2n1CCc1ccccc1 6.55%
Oc1ccccc1-c1nc(NCCN2CCOCC2)c2ccccc2n1 -13.2%
CC(NC(=O)CSc1nnc(COc2ccccc2)o1)c1ccccc1 (stereo not given) -6.03%
Cc1[nH]nc2cn[nH]c12 -10.4%
C[N+](C)(C)CCOP(=O)([O-])OC[C@H](O)CO 9.55%
CCOC(=O)C1=C(N)N2C(=O)CSC2=C(C(=O)OC)C1 -12.4%
N/C(CCN1CCOCC1)=N/O 18.7%
Cn1c(=O)c2c(nc(N3CCC(C(N)=O)CC3)n2CCSc2nc3ccccc3s2)n(C)c1=O -0.203%
CC(=O)N1CCC2(CC1)C(C#N)=C(N)Oc1n[nH]c(C(F)(F)F)c12 8.06%
Cc1ccc(-n2nc3cc(Cl)c(NC(=O)c4ccco4)cc3n2)cc1 28.5%
O=C1C(=O)N(Cc2cccnc2)C(c2ccccn2)/C1=C(/O)c1ccc(Br)cc1 (stereo not given) -19.9%
COc1ccc2c(c1)nc(N)n2Cc1ccccc1 -1.6%
O=C(O)c1ccc(C2CCCCC2)cn1 12.7%
CCSc1nnc(NC(NC(=O)c2ccco2)(C(F)(F)F)C(F)(F)F)s1 15.1%
c1ccc2c(c1)[nH]c1c(N3CCSCC3)ncnc12 -11.4%
CC(C)Oc1ccc(/C(O)=C2/C(=O)C(=O)N(CCN3CCOCC3)C2c2ccccc2)cc1 (stereo not given) -9.89%
COC(=O)C(NC(C)=O)(Nc1nc2ccc(S(C)(=O)=O)cc2s1)C(F)(F)F (stereo not given) -0.134%
